# ChEMBL document CHEMBL4513216, “Probing the Open Global Health Chemical Diversity Library for Multistage-Active Starting Points for Next-Generation Antimalarials” (ACS Infect Dis, 2020)
# Among all 69,000 compounds or so, about 8,600 (12%) showed an effect of 50% or more. The entries come from a sample that favours strong results as a whole.
# Test system: Plasmodium berghei
# Experiment: Screen against P. berghei liver stage (PbLuc), transformed with Luciferase, at 10uM
# Assay type: functional, HepG2
# Conditions: tested at 10 uM
row,SMILES,INHIBITION
1,c1ccc(CN2CCOC3(CCCN(c4nccs4)C3)C2)cc1 (stereo not drawn),43.9%
2,O=C1CC2(CNCCN(C(=O)Nc3ccccc3)C2)CN1 (stereo not drawn),16.1%
3,O=C(CN(CC(O)c1ccc(F)cc1)C1CC1)NC(C1CC1)C1CC1 (stereo not drawn),45.7%
4,CS(=O)(=O)N1CCOCC2(CCN(C(=O)c3ccncc3)CC2)C1,19.5%
5,Cn1nnnc1SC1CCN(c2ccccc2Cl)C1=O (stereo not drawn),23.9%
6,CC(C)CN1CCC(NC(=O)c2ccc(F)cc2I)CC1,50.1%
7,CN(Cc1ccc(Br)c2cccnc12)S(C)(=O)=O,-17.85%
8,COc1cccc2c3c(c(=O)[nH]c12)CC(C)(C)O3,-6.18%
9,CC(Nc1ncnc2c1CCNCC2)c1nc2c(s1)CCCC2 (stereo not drawn),1.98%
10,Cc1nc(-c2ccccc2)n(CC(=O)NC(C)C)n1,31.2%
11,FC(F)(F)COCCN1CCc2cncnc2C1,64%
12,CC(=O)N1CCCC2(C1)CN(C(=O)Cc1ccccc1)CCO2 (stereo not drawn),41.6%
13,Cc1noc(C(C)N2CCN(Cc3ccco3)CC2)n1 (stereo not drawn),34.7%
14,COc1cccc(-c2cc(C(=O)Nc3nc[nH]n3)[nH]n2)c1,-43.7%
15,Clc1ccccc1OCCc1cc(C2CCNC2)n[nH]1 (stereo not drawn),-57.4%
16,COc1ccc(S(=O)(=O)C2CCN(C(=O)c3cc(C)cs3)CC2)cc1,65.2%
17,Cn1cc(CC2CCN(C(=O)NCc3cn4ccsc4n3)C2)cn1 (stereo not drawn),19.7%
18,C/C(NC(=O)c1ccccn1)=C1\C(=O)C[C@@H]2[C@H]1C2(C)C,9.41%
19,O=C1C[C@H]2[C@@H](CCN2C(=O)Cc2cccs2)N1Cc1cccnc1,24.9%
20,CCc1nnc2n1CCN(C(=O)C(C)Oc1ccc(C#N)cc1)C2 (stereo not drawn),-48.3%
21,COCCNC(=O)c1sccc1N(C)S(=O)(=O)c1ccc(Cl)cc1,51.6%
22,CC(OCC1CC1)C(=O)N1CCCN(Cc2nccn2C)CC1 (stereo not drawn),9.32%
23,CCc1c(C(=O)N2CCN(C)[C@@H]3CS(=O)(=O)C[C@@H]32)[nH]c2ccccc12,60.1%
24,COCCOc1ncccc1C(=O)N1CCCC(n2ccnc2C)C1 (stereo not drawn),-19.9%
25,COc1ccc(C2CCCCCN2S(C)(=O)=O)cc1 (stereo not drawn),27.4%
26,COCCN1CCCC12CCN(Cc1cccnc1OC)CC2,26%
27,CC(=O)N1CCCN(c2nccc(-c3cn(C)nc3C)n2)CC1,4.2%

row,SMILES,INHIBITION
1,CC1=N[C@@]2(CC[C@@H]3CN(C(=O)NCc4ccccc4C)C[C@@H]32)C(=O)N1,28.7%
2,Cc1c[nH]c(CN(C)C(C(=O)O)c2c(F)cccc2Cl)n1 (stereo not drawn),16.5%
3,CC(C)(CO)Nc1ccc(-c2nc(-c3ccccc3F)no2)cn1,91.3%
4,CC(NC(=O)N(C)Cc1cccc(OC(F)F)c1)c1nncn1C (stereo not drawn),68.2%
5,O=S(=O)(c1cccs1)N1CC[C@H]2[C@H]1CCN2CC1CC1,2.58%
6,CN1CCCC1c1ccc(C(=O)N2CCc3ccccc3C2)s1 (stereo not drawn),66.9%
7,O=C(NCCN1CCCCC1=O)C1CCC(=O)N(C2CCCC2)C1 (stereo not drawn),55.6%
8,c1cc2c(cc1CN1CCC(Cc3noc(C4CC4)n3)CC1)OCCO2,-5.26%
9,CNC(=O)C1(C)CCCN(c2cnccn2)C1 (stereo not drawn),-26.2%
10,COCCNC(=O)[C@H]1CN(c2ncccn2)C[C@H]2OCC[C@@H]12,55.5%
11,CCNC(=O)C(C)NC(=O)c1cnc(-c2ccc(C)cc2C)s1 (stereo not drawn),50.5%
12,Cc1cc(C)nc(NC2CCC(=O)N(C)C2)n1 (stereo not drawn),11.5%
13,CCn1nnc2c1C(COCCN(C)C)CN(S(=O)(=O)CC)C2 (stereo not drawn),52.6%
14,CC(C)=CCN1C[C@@H]2CC[C@H]1CN(CCC(=O)NCc1ccco1)C2,29.7%
15,N#Cc1csc(CN(CC(=O)N2CCCC2)CC2CCCO2)c1 (stereo not drawn),70.9%
16,Fc1ccccc1Cc1noc(CN2CC[C@@H]3CCCC[C@H]3C2)n1,38.4%
17,CC(C)c1sc(Cl)nc1C(=O)N1CCN(Cc2ccccc2)CC1,10.9%
18,O=C1[C@H]2CN(Cc3cccs3)C[C@H]2CN1CCN1CCCC1,9.97%
19,O=C(COc1ccc(F)cc1F)N1CCOCC(O)(CN2CCCC2)C1 (stereo not drawn),11.8%
20,Cc1ccc(CN2CCN(c3ncccc3C(N)=O)CC2CCO)cc1 (stereo not drawn),36.5%
21,Cc1ccccc1CN1CC[C@H](c2nnc(-c3cncn3C)o2)C1,5.96%
22,Cc1ccc(S(=O)(=O)N2CCOCC2C(N)=O)c(F)c1 (stereo not drawn),27.4%
23,CCc1nn(C)c2[nH]nc(NC(=O)c3ccccc3COC)c12,33.7%
24,CN1CCN(C(=O)c2ccnc(N3CCOC(C(F)(F)F)C3)c2)CC1 (stereo not drawn),-14.1%
25,COC(=O)COn1c(SCC(=O)OC)nc2ccccc2c1=O,28.3%
26,NC(=O)c1cccc(CCNC(=O)N2CCCC2)c1,58.1%
